This excerpt belongs to a sample that is enriched for hits.
DUX4 txn inh: DUX4-mediated transcription inhibition; 293T-iDUX4 ZSCAN4-Gaussia luciferase reporter, 24 h; stronger effect = lower value; activity change, negative = inhibition, % (no concentration beside the values); hit rate 0.8% among 37,000; AID 1224904;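 active = mean inhibition of at least 10% in the main channel, exceeding the control channel by a set limit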
Large screens that a line does not name were inactive.

C[C@H](CO)N1C[C@H](C)[C@H](CN(C)Cc2ccc(-c3ccccc3)cc2)OCc2ccccc2-c2ccccc2C1=O	none
Cc1cccc(-c2ccc(C3[C@@H]4CNC[C@H]3N4)cc2)c1 (stereo partly specified)	none
CC(C)CC#Cc1ccc([C@@H]2[C@@H](CO)N3C(=O)CN(C(=O)c4cccc(F)c4)C[C@H]23)cc1	none
O=C(Cc1ccncc1)N1CC[C@@H]2[C@@H](CO)Nc3ccc(-c4cccc(F)c4)cc3[C@@H]21	none
CC(=O)N1CC[C@@H]2[C@@H](CO)Nc3ccc(C#Cc4cccnc4)cc3[C@@H]21	none
N#Cc1cccc(-c2ccc(C3[C@@H]4CN(C(=O)C5CCOCC5)C[C@H]3N4)cc2)c1 (stereo partly specified)	none
COCC(=O)N1[C@@H](CO)[C@@H](c2ccccc2)C12CN(Cc1cccc(OC)c1)C2	none
CC(C)(O)C#Cc1ccc([C@H]2[C@@H](CO)N3CCCCN(C(=O)c4ccc(F)cc4)C[C@@H]23)cc1	none
CCS(=O)(=O)N1CCC2(CC1)CN(C(=O)NC(C)C)[C@H](CO)c1c2c2ccc(OC)cc2n1C	none
CC(C)CC#Cc1ccc([C@@H]2[C@H]3CN(S(=O)(=O)c4ccc(F)cc4)CCCCN3[C@H]2CO)cc1	DUX4 txn inh -22
C[C@H](CO)N1C[C@H](C)[C@@H](CN(C)C(=O)Nc2ccccc2C(F)(F)F)OCc2ccccc2-c2c(n(C)c3ccccc23)C1=O	none
O=C1N[C@@H](Cc2ccccc2)COCc2cn(nn2)CC[C@H]1Cc1ccc(Cl)cc1	none
N#Cc1ccc(-c2ccc([C@@H]3[C@@H]4CN(Cc5cocn5)C[C@H]3N4)cc2)cc1	DUX4 txn inh -75.0
O=C(c1ccccc1)N1CC[C@H]2[C@H](CO)Nc3ccc(C#Cc4cccc(F)c4)cc3[C@H]21	none
C[C@H]1CN([C@@H](C)CO)C(=O)c2ccccc2-c2ccccc2CO[C@H]1CN(C)Cc1cccc2c1OCCCO2	none
Cc1ccc(-c2ccc([C@@H]3[C@@H](CO)N4CCCCN(S(=O)(=O)c5ccccc5C)C[C@H]34)cc2)cc1	DUX4 txn inh -25
COc1ccccc1CN(C)C[C@H]1OCc2ccccc2-c2c(n(C)c3ccccc23)C(=O)N([C@@H](C)CO)C[C@H]1C	none
O=C(c1ccc2c(c1)OCO2)N1CC[C@@H]2[C@H](CO)Nc3ccc(-c4ccccc4)cc3[C@@H]21	none
Cc1ccccc1S(=O)(=O)N1CCCCN2[C@H](CO)[C@@H](c3ccc(-c4cccnc4)cc3)[C@H]2C1	none
CCCC#Cc1ccc([C@@H]2[C@H]3CN(C(=O)c4cccc(F)c4)CC(=O)N3[C@H]2CO)cc1	none
CN1c2ccc(C#Cc3cccnc3)cc2[C@@H]2[C@@H](CCN2C(=O)c2cccc(F)c2)[C@H]1CO	DUX4 txn inh -37
CN(C)C(=O)c1ccc(-c2ccc(C3[C@@H]4CN(Cc5nccs5)C[C@H]3N4)cc2)cc1 (stereo partly specified)	none
CCNC(=O)[C@H]1[C@H](CO)[C@H]2Cn3c(ccc(-c4ccccc4)c3=O)[C@H]2N1C(=O)C1CCCC1	none
COc1ccc2c3c(n(C)c2c1)[C@H](CO)N(CC1CC1)CC31CCN(C(C)=O)CC1	none
CC(=O)N1CC(=O)N2[C@H](C1)[C@H](c1ccc(-c3ccc(C#N)cc3)cc1)[C@@H]2CO	none
COc1ccc2c3c([nH]c2c1)[C@@H](CO)N(S(C)(=O)=O)CC31CCN(Cc2nccs2)CC1	none
N#Cc1cccc(-c2ccc3c(c2)[C@@H]2[C@@H](CCN2S(=O)(=O)c2ccccc2)[C@@H](CO)N3)c1	none
C[C@@H]1CN([C@@H](C)CO)C(=O)c2cccc(NC(=O)NC3CCCCC3)c2O[C@H]1CN(C)Cc1ccc(C(F)(F)F)cc1	none
CCCNC(=O)N1CC(=O)N2[C@H](CO)[C@H](c3ccc(C#Cc4ccccc4)cc3)[C@@H]2C1	none
C[C@@H]1CN([C@@H](C)CO)C(=O)c2ccccc2-c2ccccc2CO[C@@H]1CN(C)Cc1cccc(C(F)(F)F)c1	DUX4 txn inh -63
C[C@H](O)C#Cc1ccc([C@@H]2[C@H]3CN(C(=O)c4ccc5c(c4)OCO5)CCCCN3[C@H]2CO)cc1	none
COc1ccc(S(=O)(=O)Nc2ccc3c(c2)C(=O)N([C@H](C)CO)C[C@H](C)[C@@H](CN(C)C(=O)CCC(F)(F)F)OCCCC[C@H](C)O3)cc1	none
COc1cccc(C#Cc2ccc3c(c2)[C@@H]2[C@@H](CCN2C(=O)c2ccc(F)cc2)[C@@H](CO)N3)c1	none
O=C(CN1CCOCC1)NCC[C@H]1CC[C@@H](NC(=O)Cc2ccccn2)[C@@H](CO)O1	none
C[C@@H]1CN([C@H](C)CO)C(=O)c2c(c3ccccc3n2C)-c2ccccc2CO[C@@H]1CN(C)Cc1cccc2c1OCCCO2	none
OC[C@@H]1[C@H](c2ccc(C#Cc3ccccc3)cc2)[C@@H]2CN(CC3CCOCC3)CCCCN12	none
C[C@@H]1CN([C@@H](C)CO)C(=O)c2c(c3ccccc3n2C)-c2ccccc2CO[C@@H]1CN(C)Cc1ccc(C(F)(F)F)cc1	DUX4 txn inh -27.1
O=S(=O)(Cc1ccccc1)N1CC2(C1)[C@@H](c1ccccc1)[C@H](CO)N2CC1CC1	none
C[C@H]1CN([C@@H](C)CO)C(=O)c2cc(NS(=O)(=O)c3cccs3)ccc2O[C@@H]1CN(C)S(=O)(=O)c1ccc(Cl)cc1	none
O=C(c1cccc(F)c1)N1CC[C@@H]2[C@H]1c1cc(-c3cccc(F)c3)ccc1N[C@@H]2CO	none
O=S(=O)(c1ccccc1F)N1C[C@@H]2N[C@H](C1)C2c1ccc(-c2ccncc2)cc1 (stereo partly specified)	none
COc1cc(CN2CC3(CCN(C(=O)NC(C)C)CC3)c3c(n(C)c4cc(OC)ccc34)[C@H]2CO)cc(OC)c1	none
COc1ccccc1CN1CC[C@@H]2[C@@H](CO)Nc3ccc(-c4cccc(F)c4)cc3[C@@H]21	DUX4 txn inh -24
OC[C@H]1Nc2ccc(-c3ccc(F)cc3)cc2[C@@H]2[C@H]1CCN2Cc1ccc(F)cc1	none
O=S(=O)(c1ccc(-c2ccccc2)cc1)N1[C@@H]2CNC[C@H]1C2c1ccc(-c2ccccc2)cc1 (stereo partly specified)	none
O=C(c1cccc(F)c1)N1CC[C@@H]2[C@H](CO)Nc3ccc(-c4ccccc4F)cc3[C@@H]21	DUX4 txn inh -32
O=C(c1ccc(F)cc1)N1CC[C@@H]2[C@H]1c1cc(-c3ccccc3F)ccc1N[C@@H]2CO	none
C[C@@H]1CN([C@H](C)CO)C(=O)c2c(c3ccccc3n2C)-c2ccccc2CO[C@H]1CN(C)Cc1ccc(O)cc1	none
CN1CCN(C(=O)C[C@@H]2C=C[C@H](NC(=O)Nc3ccccc3F)[C@H](CO)O2)CC1	none
COc1ccc([C@@H]2CC=CC[C@@H](C)Oc3ccccc3C(=O)N(C)[C@@H](C)C(=O)N2)c(OC)c1 (mixture of isomers)	none
COc1ccc2c3c(n(C)c2c1)[C@H](CO)N(C(=O)CN(C)C)CC31CN(Cc2cccnc2)C1	none
O=S(=O)(c1ccccc1F)N1CCCCN2[C@H](C1)[C@@H](c1ccc(-c3cncnc3)cc1)[C@@H]2CO	none
C[C@H]1CN([C@@H](C)CO)C(=O)c2c(c3ccccc3n2C)-c2ccccc2CO[C@@H]1CN(C)Cc1ccccc1C(F)(F)F	DUX4 txn inh -29.8
COc1cccc(CN2[C@H](CO)[C@@H](c3ccccc3)C23CN(C(=O)C2CCOCC2)C3)c1	none
COc1ccc2c3c([nH]c2c1)[C@@H](CO)N(C(=O)CN(C)C)CC31CCN(CC2CCCCC2)CC1	none
C[C@@H]1CN([C@@H](C)CO)C(=O)c2c(c3ccccc3n2C)-c2ccccc2CO[C@H]1CN(C)Cc1cccc(O)c1	none
Cc1ccccc1S(=O)(=O)N1CCCCN2[C@H](C1)[C@@H](c1ccc(-c3cccnc3)cc1)[C@@H]2CO	none
C[C@@H]1CCCCO[C@@H](CN(C)S(=O)(=O)c2cn(C)cn2)[C@H](C)CN([C@H](C)CO)C(=O)c2cc(NC(=O)Nc3ccc(C(F)(F)F)cc3)ccc2O1	none

Compound activity deposited in PubChem by Broad Institute.
